Screening results (PubChem)
bovine MsrA act – activators of bovine methionine sulfoxide reductase A; purified bovine MsrA, absorbance read-out; activation, % at 10.6 µM; 360,000 compounds, 0.3% hits; AID 602163; in the data active = activation above about 7.5%
PG9 Ab binder – binds the HIV-1 gp120 antibody PG9; TR-FRET gp120-PG9 antibody binding; inhibition, % at 6.7 µM; 360,000 compounds, 0.43% hits; AID 624416; in the data active = inhibition above about 8.5%
sPLA2-III inh – Inhibits HGIII-sPLA2 liposome hydrolysis, primary screen; QFRET BODIPY PC-A2 liposome hydrolysis, fluorescence; Q9NZ20; 370,000 compounds, 0.56% hits; inhibition, % at 12.2 µM; AID 743126;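 active = inhibition above mean plus 3 SD of compounds lying within the high and low control bounds, cut at about 19% in these data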
Target sequence (Q9NZ20 whole entry, looked up): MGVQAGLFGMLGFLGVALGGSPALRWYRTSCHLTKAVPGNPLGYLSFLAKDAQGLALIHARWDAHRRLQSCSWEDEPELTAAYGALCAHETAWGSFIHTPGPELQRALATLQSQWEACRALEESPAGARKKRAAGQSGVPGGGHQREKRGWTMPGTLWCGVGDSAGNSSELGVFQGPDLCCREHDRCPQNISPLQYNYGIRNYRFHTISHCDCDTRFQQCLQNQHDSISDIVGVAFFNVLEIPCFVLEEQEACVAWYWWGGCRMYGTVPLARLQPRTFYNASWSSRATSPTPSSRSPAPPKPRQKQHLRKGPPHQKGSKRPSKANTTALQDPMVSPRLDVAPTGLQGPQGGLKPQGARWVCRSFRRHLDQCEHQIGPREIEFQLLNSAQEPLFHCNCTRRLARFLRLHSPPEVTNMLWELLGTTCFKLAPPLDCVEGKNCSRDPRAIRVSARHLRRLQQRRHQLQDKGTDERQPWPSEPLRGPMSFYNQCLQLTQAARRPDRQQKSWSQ
rCAG binder – r(CAG) repeat RNA binding; 370,000 compounds, 1.3% hits; inhibition, % at 3 µM; AID 651821; TO-PRO-1 dye displacement fluorescence;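 active = inhibition above the plate cutoff, the mean of all test compounds on that plate plus 3 SD, cut at about 35% in these data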;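 note: higher means more dye released from RNA so lower well fluorescence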
MsrA inhibitor – inhibitors of bovine MsrA. purified bovine MsrA, absorbance read-out. inhibition, % at 15.5 µM. 360,000 compounds, 0.75% hits. AID 651718; in the data active = inhibition above about 4.5%
sPLA2 confirm – human GIII-sPLA2 inhibition, confirmation; shares compounds with sPLA2-III inh; recombinant hGIII-sPLA2, BODIPY PC-A2 QFRET fluorescence; inhibition, % at 12.2 µM; 2,000 compounds, 34% hits; AID 743280;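 active = mean inhibition across triplicates above the hit cutoff set in the earlier primary screen, cut at about 19% in these data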
535nm interf – optically interferes with 535nm fluorescence in sPLA2 counter-screen. shares compounds with sPLA2-III inh. BODIPY FL product fluorescence interference, QFRET. inhibition, % at 12.2 µM. 2,000 compounds, 8.5% hits. AID 743282;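 active = average inhibition above the solvent-only control mean plus 3 SD, cut at about 6% in these data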
BODIPY interf DR – counter-screen for HGIII-sPLA2 inhibitors: 535nm fluorescence interference, dose response; 240 tested, under 10 active; IC50, µM; BODIPY FL product fluorescence interference, cell-free; shares compounds with sPLA2-III inh;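 active = IC50 at or below 10 µM; inactive = IC50 above 10 µM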
A number is an active result; i = inactive; nt = no result shown; ! = a repeat was not active. Compounds with a hit are over-represented: about 3.2% of the library has one in this group of screens.

SMILES	bovine MsrA act	PG9 Ab binder	sPLA2-III inh	rCAG binder	MsrA inhibitor	sPLA2 confirm	535nm interf	others
O=C1NN(c2ccccc2)C(=O)/C1=C/c1ccc(-c2ccc(C(=O)O)cc2)o1	i	i	i	i	i	nt	nt
NNc1nc2c(Cl)c(Cl)ccc2s1	i	i	23.6	i	i	i	13.4
O=S(=O)(CC1NCc2ccccc21)NCc1ccc(F)cc1 (stereo not given)	nt	nt	i	i	nt	nt	nt
CCCCCCCCNC(=S)NCCN1CCCCC1	i	i	23.1	i	i	21.4	i
COC(=O)[C@H](C(C)C)N1Cc2nnn(CC3CCCCC3)c2-c2cc(F)ccc2S1(=O)=O	nt	nt	i	i	nt	nt	nt
O=S1(=O)c2ccc(Br)cc2OC[C@H](Cc2ccccc2)N1Cc1cn(Cc2ccc(C(F)(F)F)cc2)nn1	nt	nt	i	i	nt	nt	nt
Cc1cc2ccccc2n1CCNC(=O)C1CCCC1	i	i	i	i	i	nt	nt
CCN(CC)c1ccc(N=Nc2nn(C)c(C)c2[N+](=O)[O-])cc1	i	i	22.7	i	i	39.3	i	BODIPY interf DR=i
CC(C)(C)c1ccc(OCCCCCCN2CCNCC2)cc1	i	i	23.3	i	i	i	i
Oc1cccc2ccc(/C=C/c3ccccc3Br)nc12	i	i	26.1	i	i	i	i
Oc1ccccc1/C=N/Nc1nccnc1Cl	i	i	24	i	i	i	8.6
CC(C)C(N)c1csc(Nc2ccc(C(=O)c3ccccc3)cc2)n1 (stereo not given)	i	i	22	i	i	i	i
CC1(C)CC(=O)C(N=Nc2cccc([N+](=O)[O-])c2)=C(O)C1	i	i	i	i	i	nt	nt
Cc1cc(C(=O)c2ccc(Cl)cc2)c(NC(=O)CCl)s1	i	i	19	i	i	i	i
COCc1[nH]nc2c1C(c1ccc(C)cc1)NC2=O (stereo not given)	nt	i	i	i	i	nt	nt
Nc1sc(-c2ccccc2)cc1C(=O)NCCN1CCOCC1	nt	i	19.9	i	i	i	i
CCc1ccc(OCCNc2cc(N3CCNC(C)C3)ccc2[N+](=O)[O-])cc1 (stereo not given)	i	i	26	i	i	i	i
CCOc1cc(N2CCOCC2)c(OCC)cc1NC(=O)c1ccc(OCc2c(C)noc2C)c(OC)c1	i	i	20.4	i	i	i	i
O=C(Nc1nc(Cc2ccccc2)c(Cc2ccccc2)n1Cc1ccccc1)c1ccccc1	nt	nt	i	i	nt	nt	nt
CC(C)N1CCCCC(NC(=O)c2ccccc2)C1=O (stereo not given)	nt	nt	22	i	nt	i	i
COc1cccc(NC(=S)NNC(=O)c2ccccc2OC(F)F)c1	i	i	25	i	i	31	i
COC(=O)c1ccc2c(C(C)c3ccccc3O)c[nH]c2c1 (stereo not given)	nt	nt	i	i	nt	nt	nt
CCCCCN=C(N)N/N=C/c1c[nH]c2ccc(OC)cc12	i	i	28	i	i	40	i
CCOC(=O)c1ccc2c(c1)C(=O)N(C1CCCCC1)C2=O	i	i	20	i	i	i	i
O=C(N[C@@H]1C[C@@H]2O[C@@H](CO)CC[C@@H]2O[C@@H]1CCc1ccc(-c2cccnc2)cc1)c1cccc(F)c1	nt	nt	i	i	nt	nt	nt
SMILES	bovine MsrA act	PG9 Ab binder	sPLA2-III inh	rCAG binder	MsrA inhibitor	sPLA2 confirm	535nm interf	others
N/C(COc1cc(Cl)cc(Cl)c1)=N\O	i	i	20.6	i	i	i	i
CCOC(=O)c1sc(NNC(=O)c2ccc(C)cc2)nc1C	i	i	i	i	i	nt	nt
COCCCN1C(=O)C(CC(=O)NCc2ccco2)CC(C(=O)N2CCOCC2)=C1C (stereo not given)	i	i	21	i	i	i	i
CCOC(=O)Cn1cc(CN2C(C(=O)OC)CN(Cc3ccccc3)CCS2(=O)=O)nn1 (stereo not given)	nt	nt	i	i	nt	nt	nt
c1cc(-c2nnc3n2N=C(c2ccc4c(c2)OCO4)CS3)ccn1	nt	nt	22	i	nt	i	i
Cc1c(C(=O)OCC(C)C)[nH]c2c1C(=O)CC(c1ccco1)C2 (stereo not given)	i	i	i	i	i	nt	nt
O=[N+]([O-])c1cccc(C2=Nn3c(nnc3-c3ccccc3)SC2)c1	nt	nt	i	i	nt	nt	nt
CCCC1S/C(=N/N=C/c2cccs2)NC1=O (stereo not given)	i	i	i	i	i	nt	nt
CC(N)c1csc(Nc2ccc(C(=O)c3ccccc3)cc2)n1 (stereo not given)	i	i	20	i	i	i	i
O=C(Nc1cccs1)Nc1c(F)c(F)cc(F)c1F	i	i	21	i	i	i	i
COc1cccc2c1[C@H](/C=C/c1ccccc1)[C@@H]([C@H](O)COC(C)=O)OC2	nt	nt	i	i	nt	nt	nt
FC(F)(F)c1ccccc1CN1CCCc2nc(-c3ccccc3)ccc21	nt	i	27	i	i	i	i
O=C(O)c1ccc(Cl)c(S(=O)(=O)Nc2ccc(S(=O)(=O)N3CCCC3)cc2)c1	i	i	i	i	i	nt	nt
CCCCC1=CC2=C(c3ccco3)C(=O)C(C)(OC(=O)c3ccc(OC)cc3)C(=O)C2=CN1CC1CC1 (stereo not given)	i	i	i	i	i	nt	nt
Nc1ccc(NC(=O)c2cccs2)c(Cl)c1	i	i	22	i	i	i	i
Cc1cc2c(cc1C)N(C(=O)CSc1nncn1C)C(C)(C)c1ssc(=S)c1-2	i	i	33.9	i	i	i	i
Clc1ccc(OCCCN2CCCCC2)c(Br)c1	i	i	21.9	i	i	i	i
O=C(N/N=C/c1cccc(Br)c1)c1ccc(Cn2cc(Br)cn2)o1	i	i	i	i	i	nt	nt
COc1ccc(/C(C)=N/NC(=O)Cc2cc(=O)[nH][nH]2)cc1OC	nt	nt	i	i	nt	nt	nt
COc1ccc2c(=O)cc(-c3cccnc3)oc2c1OC	i	i	19.8	i	i	i	i
O=C(OCc1nc2ccccc2s1)c1cc2ccccc2oc1=O	nt	i	22	i	i	i	i
FC(F)(F)c1ccccc1CN1CCCc2nc(-c3ccc(Br)cc3)ccc21	nt	i	22	i	i	i	i
Fc1cnc(N2CCN(c3ccccc3)CC2)nc1N1CCN(c2ccccc2)CC1	i	i	21.3	i	i	i	i
Cn1ccc2c(N3CCCCCCC3)cc3c(c21)C1CCC3O1 (stereo not given)	i	i	19.5	i	i	31.9	i	BODIPY interf DR=i
CCc1ccc(C(=O)Nc2cccc(-c3nn[nH]n3)c2)s1	i	i	i	i	i	nt	nt
SMILES	bovine MsrA act	PG9 Ab binder	sPLA2-III inh	rCAG binder	MsrA inhibitor	sPLA2 confirm	535nm interf	others
S=c1[nH]nc(Cc2ccc(Cl)cc2)o1	i	i	22	i	i	i	i
N#Cc1c(NC(=O)CSc2ncccn2)oc(-c2ccccc2)c1-c1ccccc1	i	i	i	i	i	nt	nt
CC1(C)CC(=O)C(N=Nc2ccc(C(F)(F)F)cc2[N+](=O)[O-])=C(O)C1	i	i	20	i	i	i	i
CCOc1ccc(OCC(=O)OCC(=O)N2CCN(S(=O)(=O)c3ccc(C)cc3C)CC2)cc1	i	i	i	i	i	nt	nt
CCCNS(=O)(=O)c1ccc(CCC(=O)N2CCN(CC)CC2)cc1	i	i	20.9	i	i	i	i
CCOC(=O)c1cc(C)nc(N2CCCCC2)c1C#N	i	i	i	i	i	nt	nt
O=C1c2c(O)ccc(O)c2C(=O)c2c(NCCNCCO)ccc(NCCNCCO)c21	i	i	35	54!	i	40	i	BODIPY interf DR=i
